{
  "source": "PubChem BioAssay AID588690",
  "about": "(Broad Institute, 2011)",
  "note": "The campaign covered roughly 2,400 compounds. Fewer than 10 were called active. About 1% were inconclusive and are not listed. Not all results are given here. A number with no mark means an inactive call.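 The calls were made as follows: active = highest replicate activation at or above 34% and every replicate reaching that threshold; inconclusive = meets only one of the two criteria; inactive = meets neither criterion.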",
  "data": [
    {"molecular_target": "Protein FosB (Mus musculus) (UniProt P13346)", "sequence (P13346 whole entry, looked up)": "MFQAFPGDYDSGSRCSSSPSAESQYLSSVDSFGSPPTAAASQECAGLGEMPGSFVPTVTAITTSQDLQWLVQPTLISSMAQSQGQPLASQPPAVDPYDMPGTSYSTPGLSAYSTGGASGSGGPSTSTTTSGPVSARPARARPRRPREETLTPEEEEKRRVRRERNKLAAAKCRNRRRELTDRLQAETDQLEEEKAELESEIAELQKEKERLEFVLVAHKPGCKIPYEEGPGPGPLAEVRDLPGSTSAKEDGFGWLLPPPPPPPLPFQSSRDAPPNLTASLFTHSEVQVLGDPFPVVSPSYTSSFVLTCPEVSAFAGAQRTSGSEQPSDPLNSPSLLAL", "assay": "activators of mouse delta FosB DNA binding, confirmation, biochemical, fluorescence polarization, TAMRA-CDK5 oligo, cherry-picked samples (AID 588690);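 also: higher polarization means more probe DNA bound by delta FosB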", "conditions": "purified delta FosB, at 24.9 µM, hits give high values, normalised: neutral wells 0, positive control 100", "units": {"activation": "%"}, "values": [
      {"smiles": "CN(CC(=O)Nc1ccc(Cl)cc1)C(=O)CNC(=O)c1ccc2ccccc2c1", "activation": 6.82},
      {"smiles": "C#CCOCCOCCOCCNc1nc(N2CCN(C(=O)C([C@@H](C)O)n3cc([C@@H](N)CCCCN)nn3)CC2)nc(N2CCN(C(=O)[C@H](CCCCN)n3cc(CN)nn3)CC2)n1", "note": "(stereo partly specified)", "activation": -0.353},
      {"smiles": "Cc1nn(Cc2ccc(Cl)cc2)c(Cl)c1/C=N/NC(=O)CNc1ccccc1F", "activation": 1.57},
      {"smiles": "Cc1ccc(C)c(NC(=O)C(OC(=O)c2ccc(C)s2)c2ccccc2)c1", "note": "(stereo unspecified)", "activation": -0.981},
      {"smiles": "Nc1nc(COC(=O)CCC(=O)c2ccc(Cl)cc2)nc(Nc2ccccc2)n1", "activation": 0.207},
      {"smiles": "COc1ccc(Cn2c(=S)[nH]c3cc(C(=O)N4CCCCC4)ccc3c2=O)cc1", "activation": -2.01},
      {"smiles": "COc1ccc(-c2cc(=O)oc3cc(OC(C)C(=O)Nc4ccc(CN5CCOCC5)cc4)ccc23)cc1", "note": "(stereo unspecified)", "activation": 0.361},
      {"smiles": "Cc1cc(NC(=O)CSc2nc3cc(Cl)ccc3c(=O)n2Cc2ccco2)no1", "activation": 3.74},
      {"smiles": "O=C(Nc1nc(-c2ccc(-c3ccccc3)cc2)cs1)c1cnccn1", "activation": 5.91},
      {"smiles": "O=C(Cn1nnc(-c2ccccc2)n1)NCc1ccc2c(c1)OCO2", "activation": 5.36},
      {"smiles": "Cc1sc2ncnc(N3CCC(C(=O)Nc4nc5ccc(Cl)cc5s4)CC3)c2c1C", "activation": 5.08},
      {"smiles": "CC(Sc1nc(-c2ccccc2)cc(C(F)(F)F)n1)C(=O)Nc1ccc2c(c1)OCO2", "note": "(stereo unspecified)", "activation": 0.405},
      {"smiles": "COc1ccc2nc(/N=C(\\N)NC(=O)Nc3ccccc3)nc(C)c2c1", "activation": -5.43},
      {"smiles": "COc1ccc(-n2c(SCC(=O)Nc3sc4c(c3C#N)CCCC4)nnc2-c2ccc(O)cc2)cc1", "activation": 2.22},
      {"smiles": "O=C(Cc1nc2ccccc2[nH]c1=O)c1ccc(Cl)cc1", "activation": 3.64},
      {"smiles": "CCCCNC(=O)C(C)N(CCN(C)C)C(=O)CCCCCN1C(=O)NC(c2ccc(Cl)cc2)C(C(=O)OCc2ccccc2)=C1C", "note": "(stereo unspecified)", "activation": 3.97},
      {"smiles": "O=C(/C=C/c1ccc(F)cc1)NCCNC(=O)/C=C/c1ccc(F)cc1", "activation": 5},
      {"smiles": "COc1cccc(CNC(=O)c2nnn(CC(=O)Nc3cc(C)ccc3C)c2N)c1", "activation": 0.657},
      {"smiles": "CC(=O)Nc1ccc(NC(=O)C(NS(=O)(=O)c2ccc3c(c2)OCCO3)C(C)C)cc1", "note": "(stereo unspecified)", "activation": 2.35},
      {"smiles": "COc1ccc(NS(=O)(=O)c2ccc(NC(=O)c3ccc(N(C)S(C)(=O)=O)cc3)cc2)cc1", "activation": -1.03},
      {"smiles": "O=C(Nc1ccc2ccccc2c1)/C(=C/c1cccc(Br)c1)NC(=O)c1ccco1", "activation": 5.71}
    ]}
  ]
}
